Molecules are shown by their SMILES. Compounds without any hit were thinned out: in the full panel of roughly 79,000, 15% have a hit. A number with no mark means an inactive call. Activity calls are given as the source filed them. Cut-off read from the data, not from the text of the source: active = growth inhibition above about 70%; inactive = the rest.

The assay is described as follows: NCI Yeast Anticancer Drug Screen. Data for the rad50 strain (AID 155).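 Note: 0% = growth of vehicle-only cultures of the same strain.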 The note with it: S. cerevisiae rad50 strain growth inhibition; at 5.0 µM (retest, dose inferred, filed as 0.5); stronger effect = higher value. In short, it runs like this:
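Inhibition values express reduced yeast growth in compound-treated cultures relative to vehicle-treated controls.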
Take `O=[n+]1c2c(n([O-])c3ccc4ccccc4c31)-c1cccc3cccc-2c13`: the growth inhibition is 1%.

As to `COc1ccc(C(=O)Cc2ccc(Cl)cc2)cc1OC`, the growth inhibition is -12%.

On to `CCN(CC)CCC(=O)c1ccc(Oc2ccc(C)cc2)cc1`, for which the growth inhibition is 13%.

For the compound `BrC(Br)=C1C(=C(Br)Br)C(Br)C1Br` (stereo not given), the growth inhibition was 31%.

Take `O=C(O)C(Cc1cc(I)c(O)c(I)c1)c1ccccc1` (stereo not given): the growth inhibition is -14%.

`CC1(C)OC2C(COC(c3ccccc3)(c3ccccc3)c3ccccc3)OC(n3ccc(=O)[nH]c3=O)C2O1` (stereo not given): the growth inhibition was 57%.

As for `Clc1ccc(C2=CCN3CC=C(c4ccc(Cl)cc4)C23)cc1`, the growth inhibition was 24%.

Regarding `Nc1ccc([N+](=O)[O-])cc1Nc1c2ccccc2nc2ccccc12`, the growth inhibition is 5%.

Turning to `COc1c2c3c(ccnc3c3ccccc13)C(=O)N2C`, the growth inhibition is 29%.

For `O=C1/C(=C/c2ccc([N+](=O)[O-])cc2)CNC/C1=C\c1ccc([N+](=O)[O-])cc1`, the growth inhibition is 74% (active).

As to `Clc1ccc(-c2nnn3ccccc23)cc1`, the growth inhibition was 4%.

For `O=Cc1ccc([N+](=O)[O-])o1`, the growth inhibition is 36%.

In the case of `CN(C)Cc1cc(C(C)(C)C)cc(C2CCCCC2)c1O`, the growth inhibition was 2%.

`COc1ccc2c(c1)CN([C@@H](C)[C@H]1CC[C@H]3[C@@H]4CC[C@H]5C[C@@H](O)CC[C@]5(C)[C@H]4CC[C@]13C)CO2`: the growth inhibition was 90% (active).

With `FC(F)(F)c1ccc(NC(=S)SCc2ccc3c(c2)OCO3)cc1`, the growth inhibition is -5%.

As for `Nc1cc(F)c2c(c1F)C(=O)c1cc(F)ccc1-2`, the growth inhibition is 15%.

For the compound `CC12CCCCC1CCC(Br)C2=O` (stereo not given), the growth inhibition is -115%.

In the case of `CC(C)c1cc(O)c(C(C)(C)C)cc1Cl`, the growth inhibition is -1%.

As to `CCCOC(=O)CCCC(=O)N(CC)CC`, the growth inhibition was 1%.

`CCOC(=O)c1cc(Cc2ccccc2)c(=O)n(C)c1-c1ccccc1`: the growth inhibition is 4%.

In the case of `COS(=O)c1cc(Cl)cc(Cl)c1OC(=O)CSSCC(=O)Oc1c(Cl)cc(Cl)cc1S(=O)OC` (stereo not given), the growth inhibition was 87% (active).

Turning to `ICCCCSc1cc(-c2ccccc2)[o+]c2ccccc12`, the growth inhibition is 23%.

For `Nc1cc(Cl)c2c(c1)Cc1ccccc1-2`, the growth inhibition was 3%.

As for `Cc1ccc(S(=O)(=O)NCCSSCCNS(=O)(=O)c2ccc(C)cc2)cc1`, the growth inhibition was -4%.

For the compound `OC(Cc1cccnc1)(c1ccccc1)c1ccc(Cl)cc1` (stereo not given), the growth inhibition was -7%.

Regarding `Cc1ccc(C2=CC(=O)/C(=C\C(=O)c3ccc(Cl)cc3)O2)cc1`, the growth inhibition is 31%.

With `O=C(Nc1ncnc2c1ncn2C1CC(O)C(CO)O1)c1ccccc1` (stereo not given), the growth inhibition was 1%.

Consider `O=C1CSC(=S)N1c1ccc(F)cc1F`, for which the growth inhibition was 8%.

Turning to `CCCOC(=O)C(Br)C(Br)C(=O)OCCC` (stereo not given), the growth inhibition is 60%.

With `c1ccc2nc3[nH]c4ccccc4c3cc2c1`, the growth inhibition was 24%.

With `O=S(=O)(c1ccc(NC(=S)NCc2ccncc2)cc1)N1CCCCC1`, the growth inhibition is -30%.

With `Nc1ccccc1Sc1ccccc1`, the growth inhibition was 36%.

`CCC(Cl)COP(=O)(OCC(Cl)CC)OC(c1ccc(Cl)c(Cl)c1)P(=O)(OCC(Cl)CC)OCC(Cl)CC` (stereo not given): the growth inhibition is 8%.

As to `O=C(O)/C=C\c1cc2ccccc2c2ccccc12`, the growth inhibition was 13%.

For `COC(=O)C1C2CC3c4[nH]c5cc(OC)c(Br)cc5c4CCN3CC2CC(OC(=O)c2cc(OC)c(OC)c(OC)c2)C1OC` (stereo not given), the growth inhibition is -4%.

For the compound `Cc1c2ccnc(-c3ccc(F)cc3)c2cc2c1[nH]c1ccccc12`, the growth inhibition is -3%.

For `COc1cc2cc[n+]3c4ccc([N+](=O)[O-])cc4ccc3c2cc1OC`, the growth inhibition was 73% (active).

On to `CCCCCCCCC1N(C)CCCN1C`, for which the growth inhibition was -76%.

With `CC1(C)OC2C(COC(c3ccccc3)(c3ccccc3)c3ccccc3)OC(n3cnc4c(=O)[nH]cnc43)C2O1` (stereo not given), the growth inhibition is 43%.

With `COc1cccc2c1C(=O)c1c(O)c3c(c(O)c1C2=O)C[C@@](O)(C(=O)CO)C[C@@H]3OC1CC(N(C)C)C(O)C(C)O1` (stereo not given in full), the growth inhibition was 94% (active).

Values taken from PubChem BioAssay (NCI).
